Hit rate of the full screen: of about 47,000 compounds, about 2,800 (6%) were called active. The entries come from a sample that favours actives as a whole. Unmarked numbers belong to inactive results. Rule as the data show it: active = z-score above about 3 (passing the limit was not always enough); inactive = the rest.

Z-score data for 58 molecules are collected here from PubChem BioAssay AID1347074 (Center for Chemical Genomics, University of Michigan, 2019).

For the assay, the target named is Endoribonuclease Dicer (Homo sapiens) (UniProt Q9UPY3). Nature of the assay: Dicer cleavage of pre-miR-21 blockers – biochemical, cat-ELCCA, chemiluminescence, primary screen (AID 1347074).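 Also: plate controls were vehicle for no effect and no enzyme for full effect; higher signal means more uncleaved substrate so more Dicer inhibition.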 To be noted: cat-ELCCA pre-miR-21 Dicer processing, at 25 µM, stronger effect = higher value.
Sequence of Endoribonuclease Dicer (Homo sapiens) (Q9UPY3 whole entry, looked up): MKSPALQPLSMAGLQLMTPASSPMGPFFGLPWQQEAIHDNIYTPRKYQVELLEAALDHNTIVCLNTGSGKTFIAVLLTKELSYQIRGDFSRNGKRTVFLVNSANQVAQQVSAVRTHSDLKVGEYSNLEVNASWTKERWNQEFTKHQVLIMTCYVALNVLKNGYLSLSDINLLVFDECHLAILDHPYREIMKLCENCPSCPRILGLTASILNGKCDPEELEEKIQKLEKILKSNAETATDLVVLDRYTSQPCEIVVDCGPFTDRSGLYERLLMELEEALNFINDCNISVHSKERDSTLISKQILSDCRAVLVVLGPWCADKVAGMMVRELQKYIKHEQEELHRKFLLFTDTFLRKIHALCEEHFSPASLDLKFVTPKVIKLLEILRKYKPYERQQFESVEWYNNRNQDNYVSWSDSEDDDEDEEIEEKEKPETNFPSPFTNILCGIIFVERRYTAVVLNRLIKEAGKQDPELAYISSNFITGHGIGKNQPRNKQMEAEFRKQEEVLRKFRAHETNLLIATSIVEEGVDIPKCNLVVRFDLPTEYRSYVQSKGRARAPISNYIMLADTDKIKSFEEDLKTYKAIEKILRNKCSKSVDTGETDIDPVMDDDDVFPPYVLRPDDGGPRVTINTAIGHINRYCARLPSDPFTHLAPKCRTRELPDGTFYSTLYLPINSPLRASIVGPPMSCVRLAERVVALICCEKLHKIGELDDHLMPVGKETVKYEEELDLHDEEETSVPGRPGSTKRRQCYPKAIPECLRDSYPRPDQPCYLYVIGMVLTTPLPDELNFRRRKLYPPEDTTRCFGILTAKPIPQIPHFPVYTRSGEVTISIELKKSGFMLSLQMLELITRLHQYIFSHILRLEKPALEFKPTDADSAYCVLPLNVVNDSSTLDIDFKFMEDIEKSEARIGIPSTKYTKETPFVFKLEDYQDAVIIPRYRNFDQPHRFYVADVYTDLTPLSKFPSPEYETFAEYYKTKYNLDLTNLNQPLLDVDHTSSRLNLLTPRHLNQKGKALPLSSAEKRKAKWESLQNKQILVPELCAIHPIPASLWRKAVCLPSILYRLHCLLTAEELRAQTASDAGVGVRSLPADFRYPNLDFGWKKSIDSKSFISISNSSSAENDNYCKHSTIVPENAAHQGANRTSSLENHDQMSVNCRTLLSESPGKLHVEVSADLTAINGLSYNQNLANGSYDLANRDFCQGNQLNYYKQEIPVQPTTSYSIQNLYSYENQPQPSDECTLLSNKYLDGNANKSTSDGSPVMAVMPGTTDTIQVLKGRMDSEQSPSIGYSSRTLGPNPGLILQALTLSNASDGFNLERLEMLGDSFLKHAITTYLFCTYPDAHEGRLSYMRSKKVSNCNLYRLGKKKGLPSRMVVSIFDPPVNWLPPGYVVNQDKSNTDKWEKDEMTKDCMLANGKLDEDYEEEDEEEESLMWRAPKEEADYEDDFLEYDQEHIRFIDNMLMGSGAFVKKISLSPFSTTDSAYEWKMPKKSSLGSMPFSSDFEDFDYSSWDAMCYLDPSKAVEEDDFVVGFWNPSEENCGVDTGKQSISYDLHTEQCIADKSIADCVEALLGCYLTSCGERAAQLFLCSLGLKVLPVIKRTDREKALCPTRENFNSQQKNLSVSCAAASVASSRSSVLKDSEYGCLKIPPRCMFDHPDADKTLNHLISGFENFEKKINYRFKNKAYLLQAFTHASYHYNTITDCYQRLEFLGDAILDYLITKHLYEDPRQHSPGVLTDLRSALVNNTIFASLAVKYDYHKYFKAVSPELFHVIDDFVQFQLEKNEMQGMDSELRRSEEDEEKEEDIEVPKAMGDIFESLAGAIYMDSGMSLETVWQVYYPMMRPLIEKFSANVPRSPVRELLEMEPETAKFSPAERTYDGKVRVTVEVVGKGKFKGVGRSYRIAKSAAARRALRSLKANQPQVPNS
As for `Fc1ccc(NC2=NCCN=C(Nc3ccc(F)cc3F)SS2)c(F)c1`, the z-score is -0.47.
The value for `O=C(Oc1ccc(Cl)cc1Cl)c1ccc(Cl)cc1[N+](=O)[O-]` was 4.36 (active); that for `CN1C(=O)C2(/C(=C(/O)c3ccc(Cl)cc3)C(=O)C(=O)N2CC2CCCO2)c2ccccc21` (stereo not drawn) was 0.79; that for `Cc1cccc(C)c1NC(=S)N1CCc2ccccc2C1` was -2.91.
The value for `CCOC(=O)c1cc(Sc2ccccc2)cc(C(=O)OCC)n1` was -0.71.
In the case of `CCCCC#Cc1cncc(C(=O)O)c1` it was 0.66.
Turning to `COc1cccc(/C=N/NC(=S)Nc2cc(C(F)(F)F)cc(C(F)(F)F)c2)c1O`, the z-score was 5.84 (active).
The value for `CC1(C)N=C(N)N=C(N)N1c1cc(Cl)c(Cl)cc1Cl` was -0.47.
In the case of `Cc1ccc(N2CC(=O)N(/N=C/c3ccc4c(c3)OCO4)CC2=O)cc1` it was 3.3 (active); in that of `NC(=S)N/N=C/c1ccc(Cl)c(Cl)c1`, -1.14; in that of `CC(C)N1CNc2nc3ccccc3n2C1`, 1.6.
In the case of `Fc1ccc(-n2nnnc2-c2cnc3ccc(Cl)cc3c2-c2ccccc2)cc1` it was 0.2; in that of `CSC(=Nc1cc(C(F)(F)F)cc(C(F)(F)F)c1)N1CCCCC1`, 5.99 (active).
In the case of `O=C(CSc1nc2c(c(C(F)(F)F)n1)CCc1ccccc1-2)N1CCOCC1`, the z-score is 0.53.
In the case of `CS(=O)(=O)N(CC(=O)O)c1cccc2ccccc12` it was -1.7.
In the case of `COc1ccc(CCNCC(O)Cn2ccc3ccccc32)cc1OC` (stereo not drawn), the z-score is -0.31.
The value for `Cc1cccc(C)c1NC(=S)NCCC(=O)O` was 1.63.
The value for `O=C(CN1C(=O)/C(=C/c2ccccc2Cl)N=C1c1ccccc1)c1ccccc1` was 0.22; that for `CC(C)(C)NC(=O)c1nn2c(C(F)(F)F)cc(-c3ccccc3)nc2c1Cl` was -0.55.
For `O=C(Oc1ccc2ccccc2c1)c1ccncc1`, the z-score is 0.81.
The value for `CCOc1ccccc1C1C2=C(CCCC2=O)Nc2nnnn21` (stereo not drawn) was 2.2.
In the case of `CC1=C(C(=O)OCc2ccccc2)C(c2ccc3c(c2)OCO3)C2=C(CC(c3cccs3)CC2=O)N1` (stereo not drawn) it was 3.65 (active); in that of `CC1=C(C(=O)OCc2ccccc2)C(c2ccc(O)cc2)C2=C(CCCC2=O)N1` (stereo not drawn), 0.01.
In the case of `COc1ccc(-c2noc(-c3ccc(Cl)cc3)n2)cc1OC1CCCC1` it was -0.55; in that of `Oc1ccccc1C1=NN2C(C1)c1cc(Br)ccc1OC2c1ccncc1` (stereo not drawn), 12.7 (active).
On to `COc1ccc(OC)c(NC(=O)Cn2cc(C(=O)C3CC3)c3ccccc32)c1`, for which the z-score is 0.03.
In the case of `CCCC1CCc2c(sc(NC(=O)COc3ccc(Cl)cc3)c2C(N)=O)C1` (stereo not drawn) it was -0.31.
In the case of `O=S(=O)(c1cc(Cl)c(Cl)cc1Cl)N1CCc2[nH]c3ccc(F)cc3c2C1` it was -0.85; in that of `C=CCn1c(SCc2nnc(SCC(=O)c3ccc(Cl)cc3)o2)nnc1-c1ccccc1`, 1.72.
In the case of `CCOC(=O)Cc1nnc2c(Nc3cccc(Br)c3)nc3nonc3n12` it was 3.07 (active); in that of `COc1ccc(-c2noc(-c3ccc(Br)cc3)n2)cc1`, 1.15; in that of `COc1cccc(OC)c1C(=O)NC(=O)Nc1c(C)cc(Br)cc1C`, -0.89.
As for `COc1ccc(C2N3CC4(C)CN2CC(C)(C3)C4)cc1` (stereo not drawn), the z-score is 1.02.
The value for `CN(C)S(=O)(=O)N(CC(=O)NC1CC2CCC1C2)c1ccccc1` (stereo not drawn) was -1.13.
Turning to `Cc1ccc(C2Nc3nonc3NC3=C2C(=O)CC(C)(C)C3)cc1` (stereo not drawn), the z-score was -0.08.
In the case of `O=C(NCc1ccco1)c1nc2ncccn2n1` it was 0.13.
Turning to `COc1ccc(COC(=O)C2=C(C)NC3=C(C(=O)CCC3)C2c2ccc(Br)cc2)cc1` (stereo not drawn), the z-score is 0.32.
In the case of `O=[N+]([O-])c1ccc(CSc2nc3cc(Cl)c(F)cc3[nH]2)cc1` it was 0.13.
In the case of `O=C1N(c2ccccc2)C(=Nc2ccccc2)SC12CC2` it was 4.33 (active).
The value for `COC(=O)c1sccc1Oc1ccc(Cl)cc1[N+](=O)[O-]` was -0.2.
Regarding `COc1ccc(OCC(O)CN2CCC(C)CC2)cc1` (stereo not drawn), the z-score is -0.23.
The value for `O=C(Cn1nc(C(F)(F)F)c2c1CCCC2)Nc1ccc(Cl)cc1` was 1.11; that for `Cc1ccc2nc(Nc3ncc4c(n3)CC(C)(C)CC4=O)nc(C)c2c1` was 1.2; that for `Cc1cc2n(n1)C(c1cc(C(C)(C)C)c(O)cc1O)Nc1ccccc1-2` (stereo not drawn) was 3.4 (active).
The value for `CSC(=Nc1ccccc1C(F)(F)F)N1CCCC1` was 1.69; that for `Cn1nccc1NC(=O)CC(CC(=O)O)c1ccccc1` (stereo not drawn) was -0.73; that for `FC(F)(F)c1ccnc(NCCNc2nccc(C(F)(F)F)n2)c1` was -0.42.
As for `CCn1c(C(O)c2ccc(C(C)C)cc2)nc2ccccc21` (stereo not drawn), the z-score is 1.03.
For `COc1ccc(-n2cnc3cc(NCc4ccco4)ccc32)cc1`, the z-score is 6.39 (active).
The value for `O=C1CC(c2ccccc2)CC2=C1C(c1cccc(Cl)c1)Nc1ccccc1N2` (stereo not drawn) was 1.52; that for `COc1ccc(-c2cc(C(F)(F)F)n3ncnc3n2)cc1OC` was 4.99 (active); that for `C#CC1(NS(=O)(=O)c2ccc(Sc3ccccc3)c([N+](=O)[O-])c2)CCCCC1` was -0.19.
In the case of `CCc1ccc(S(=O)(=O)Nc2cc(Cl)c3oc(=O)sc3c2)cc1`, the z-score was 14.8 (active).
The value for `COc1nc(NC(C)(C)C)nc(Oc2ccc(=O)[nH]n2)n1` was -0.91.
The value for `O=C(O)CCC(=O)c1ccc2ccccc2c1` was 0.56.
In the case of `CCOc1ccc(NS(=O)(=O)c2ccc(Cl)cc2)cc1` it was 0.5; in that of `CC(C)N(CCC#N)CN1C(=O)c2ccccc2C1=O`, 1.63; in that of `CCn1c(=O)c2c(n3c(SCC(N)=O)nnc13)-c1ccccc1CC21CCCCC1`, 5.92 (active).
